HT1080NT lethal = qHTS for induction of synthetic lethality in tumor cells producing 2HG: qHTS for the HT-1080-NT fibrosarcoma cell line; HT-1080-NT fibrosarcoma viability, CellTiter-Glo ATP luminescence, 48 h; Potency, µM (top dose mostly 46.1 µM), for the others: top-dose activity, negative = less viability, most hits filed as cytotoxic; hit rate 1.6% among 360,000; AID 686970, 2013;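 note: NT is the 2HG producing partner of a matched IDH1 knockdown line; potency is the fitted concentration of half-maximal effect; 0% = DMSO-treated cells and -100% = media-only wells without cells; nearly all actives have a fitted effect of over 55% in size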
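Read-out is CellTiter-Glo luminescence after 10 minutes at room temperature, following 48 hours' compound treatment of HT-1080-NT cells (750 cells/well, RPMI, 5% FBS, 37 degrees C).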
TDP1 cell CPT = qHTS for Inhibitors of human tyrosyl-DNA phosphodiesterase 1 (TDP1): qHTS in cells in presence of CPT; chicken DT40 Tdp1-/-;hTDP1 cells + 20 nM CPT, ATP luminescence, 48 h; Potency, µM (highest dose often 46.2 µM), without a hit: at the highest dose activity change, negative = growth inhibition, actives largely listed as inhibitors; hit rate 12% among 420,000; note: potency is the fitted concentration of half-maximal effect; nearly all actives have a fitted effect of over 55% in size
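Cell growth measured by CellTiter-Glo luminescence after a minimum 48 h, 37 C compound exposure with 20 nM CPT in Tdp1-knockout DT40 cells stably expressing hTDP1, seeded 400/well; qHTS titration format.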
IL1B secr inh = qHTS for Inhibitors of Inflammasome Signaling: IL-1-beta AlphaLISA Primary Screen. THP-1 LPS/ATP IL-1B secretion, AlphaLISA, 16 h; active compounds read low. hit rate 4.7% among 360,000. activity change, % at 57.5 µM; in the data active = activity change below about -50%; inconclusive = mostly about -30% to -49%
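THP-1 cells pretreated 1 hr with compounds (up to 57.5 uM final), then stimulated with LPS (250 ng/mL final) plus ATP (1.25 mM final); secreted IL-1B measured by AlphaLISA after 16 hr, decreased signal indicating inhibition.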
DT40 TDP1 no CPT = qHTS for Inhibitors of human tyrosyl-DNA phosphodiesterase 1 (TDP1): qHTS in cells in absence of CPT | DT40 Tdp1-/- hTDP1 cells, no CPT, ATP luminescence, 48 h | Potency, µM (series often up to 46.2 µM), without a hit: at the highest dose activity change, negative = growth inhibition, hits mostly inhibitors | hit rate 15% among 420,000 | AID 686978, 2013; note: potency is the fitted concentration of half-maximal effect; nearly all actives have a fitted effect of over 55% in size
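Chicken DT40 Tdp1-/- cells stably complemented with human TDP1 were seeded at 400 cells/well with DMSO in place of 20 nM camptothecin. After compound pinning, cells grew at least 48 hr at 37 °C; viability read by CellTiter-Glo luminescence.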
HT1080 IDH1KD tx = qHTS for induction of synthetic lethality in tumor cells producing 2HG: qHTS for the HT-1080-IDH1KD cell line; HT-1080 IDH1 knockdown viability, ATP luminescence, 48 h; Potency, µM (titrated, usually from 46.1 µM), inactives show at the highest dose activity, negative = toxicity, actives largely listed as cytotoxic; hit rate 2% among 360,000;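 note: potency is the fitted concentration of half-maximal effect; 0% = DMSO wells and -100% = cell-free medium wells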
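Assay cells: HT-1080 with IDH1 knockdown, 750 per well, RPMI/5% FBS. Exposure: 48 h at 37 °C following 2 h pre-incubation. Read: CellTiter-Glo luminescence; fitted concentration-response, curve class assigned.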
An asterisk follows results filed as active; ? = inconclusive; / = no result shown; ! = not active in a repeat; [ ] = dose if it differs, or a comment. Compounds with a hit are over-represented: about 19% of the library has one in this group of screens. Unless noted, calls come from the whole dose curve; as a rule, active = well fitted curve in the direction sought with a large enough effect; inconclusive = small, poorly fitted or top-dose-only effect, or another doubt; inactive = no such curve, though single readings can be large; an effect the other way counts as inactive or inconclusive. Unless noted, % is set by controls: 0 for no effect and ±100 for the full control effect.

SMILES	HT1080NT lethal	TDP1 cell CPT	IL1B secr inh	DT40 TDP1 no CPT	HT1080 IDH1KD tx
COc1ccc(-c2nn3c(=O)cc(CN4CCN(C(=O)COc5ccc(F)cc5)CC4)nc3s2)cc1	/	-28%	/	?	/
Cc1ccc(NC(=O)C2CCN(C(=O)c3cnn(-c4ccccc4)c3-n3cccc3)CC2)cc1Cl	/	?	/	13µM*	/
CCn1cc(CN(C)S(=O)(=O)c2ccc3ccccc3c2)c(C)n1	-5%	5.2µM*	8	5.8µM*	-8%
Cn1c(C(=O)N2CCN(c3nc4ccccc4s3)CC2)cc2sccc21	-2%	23µM*	-12	?	-1%
Cc1ccc(C(=O)O)cc1N=Nc1c(O)[nH]c(=O)[nH]c1=O	-1%	5%	-21	-6%	19%
COc1ccc(SCC2CN(C)CCC2c2ccc(F)cc2)cc1 (centres undefined)	?	?	-2	?	-25%
Cc1cc(C)c(C2=NOC(O)(C(F)(F)F)C2)c(=O)[nH]1 (centres undefined)	-1%	-3%	-8	?	1%
COc1cc([C@@H]2c3cc4c(cc3[C@H](O)[C@H]3COC(=O)[C@H]23)OCO4)cc(OC)c1OC	?	0.15µM*	63	0.15µM*!	0.0065µM*
CCCC12CN3CC(C)(CN(C1)C3c1c(C)[nH]c(=O)[nH]c1=O)C2=O (centres undefined)	/	-3%	/	-23%	/
O=C(NCP(=O)(Oc1ccccc1)Oc1ccccc1)OCc1ccccc1	13%	-1%	-5	-19%	13%
COc1ccc(-n2c(/C=C\c3ccccc3F)nc3ccccc3c2=O)cc1OC	/	23µM*	/	16µM*	/
CC(=O)OC1(Cc2ccccc2)CN2CCC1c1ccccc12 (centres undefined)	-10%	?	0	?	-8%
CSc1ccc(C(=O)C2CCCN(CCCn3cccn3)C2)cc1 (centres undefined)	-1%	?	?	-25%	-15%
CN(C(=O)c1ccco1)C1(c2ccccc2Cl)CCCCC1=O (centres undefined)	0%	-12%	32	-13%	1%
CN1CCN(/N=C/c2c(O)n(CCC3=CCCCC3)c(=S)[nH]c2=O)CC1	1%	-20%	-13	-6%	4%
O=c1[nH]c2ccccc2n1C1CCN(C(c2ccnc3ccccc23)c2nnnn2-c2ccc3c(c2)OCCO3)CC1 (centres undefined)	?	5.2µM*	?	9.2µM*	16µM*
O=C1NC(=O)N(Cc2ccccc2)C(=O)C1Cc1ccccc1 (centres undefined)	1%	-20%	-1	8.2µM*	8%
COc1ccccc1CC(=O)N1CCN(CCc2ccccc2)CC1	6%	22%	5	?	2%
CC[C@@]1(O)C(=O)OCc2c1cc1n(c2=O)Cc2cc3c(NC(=O)CN)cccc3nc2-1	2.3µM*	0.23µM*	?	0.41µM*	1.8µM*
Nc1c(C(=O)OC2CCCCC2)c2nc3ccccc3nc2n1CC1CCCO1 (centres undefined)	-21%	?	?	16µM*	-15%
CC(N)Cc1c[nH]c2cc3c(cc12)OCCO3 (centres undefined)	-2%	-20%	-19	?	0%
CN1C[C@@H](NS(=O)(=O)N(C)C)C[C@@H]2c3cccc4c3c(cn4C)C[C@H]21	/	-30%	/	?	/
COc1ccc(OC)c(-n2c(O)c(C=NCCN3CCNCC3)c(=O)[nH]c2=S)c1	5%	-4%	0	7%	9%
C#CCOS(=O)OC1CCCCC1Oc1ccc(C(C)(C)C)cc1 (centres undefined)	/	-26%	/	-24%	/
O=C1CN=C(c2ccccc2)c2c(sc3c2CCCC3)N1	?	?	29	?	23µM*
SMILES	HT1080NT lethal	TDP1 cell CPT	IL1B secr inh	DT40 TDP1 no CPT	HT1080 IDH1KD tx
C[C@@H]1CCCCO[C@@H](CN(C)S(=O)(=O)c2ccc(F)cc2)[C@@H](C)CN([C@H](C)CO)C(=O)c2cc(N(C)C)ccc2O1	-3%	?	-17	21µM*	1%
COc1nc(NC(C)C)nc(N(C#N)CN2C(=O)c3ccccc3S2(=O)=O)n1	0%	23µM*	?	-82%	1%
Cc1ccc(C2CC3CCC(C2)N3Cc2ccccc2F)cc1 (centres undefined)	?	?	-85*	?	15µM*
Cc1ccccc1NC(=O)N1Cc2ccccc2-n2nncc2C1	-4%	-8%	-8	-17%	1%
CCCCCCCCCCCCCCCC[n+]1ccccc1	12µM*	0.65µM*	-92*!	0.33µM*	10µM*
CC(=O)NCC(N)C(=O)c1ccc(Cl)c(Cl)c1 (centres undefined)	?	?	/	?	-13%
CC(=O)[C@H]1CC[C@H]2[C@@H]3CCC4=CC(=O)CC[C@]4(C)[C@H]3CC[C@]12C	?	27µM*	?	18µM*	?

Source: PubChem BioAssay (National Center for Advancing Translational Sciences (NCATS))
